# Screens from PubChem BioAssay.
# ALOX12 inh: inhibitors of human 12S-lipoxygenase ALOX12; 580,000 compounds, 1.1% hits; Potency, µM (top dose mostly 108 µM), actives largely listed as inhibitors; AID 1671190; P18054; purified 12hLO, xylenol orange hydroperoxide absorbance
# Target sequence (P18054 whole entry, looked up): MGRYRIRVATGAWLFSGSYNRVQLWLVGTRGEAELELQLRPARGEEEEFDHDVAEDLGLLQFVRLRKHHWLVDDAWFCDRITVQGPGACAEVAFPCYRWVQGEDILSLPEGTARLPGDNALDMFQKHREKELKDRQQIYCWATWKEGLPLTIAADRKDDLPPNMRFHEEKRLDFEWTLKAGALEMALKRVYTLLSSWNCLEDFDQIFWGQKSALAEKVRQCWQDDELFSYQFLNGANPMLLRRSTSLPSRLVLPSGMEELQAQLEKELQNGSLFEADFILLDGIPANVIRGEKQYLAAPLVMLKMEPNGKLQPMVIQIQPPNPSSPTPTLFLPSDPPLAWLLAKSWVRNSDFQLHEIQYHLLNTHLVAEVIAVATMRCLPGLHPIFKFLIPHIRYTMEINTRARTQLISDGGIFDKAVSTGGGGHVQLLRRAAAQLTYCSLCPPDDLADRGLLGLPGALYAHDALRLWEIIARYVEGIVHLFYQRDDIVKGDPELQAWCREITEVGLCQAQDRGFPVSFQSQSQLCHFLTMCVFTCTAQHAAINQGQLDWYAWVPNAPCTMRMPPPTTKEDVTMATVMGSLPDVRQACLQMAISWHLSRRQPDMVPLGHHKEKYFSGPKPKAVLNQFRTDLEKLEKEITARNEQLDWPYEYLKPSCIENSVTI
#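 Hydroperoxide product was detected by ferrous iron/xylenol orange as the 573 to 405 nm absorbance ratio. Arachidonic acid at 40 uM (final) was turned over for 30 min at room temperature by 150 nM human 12hLO, pH 7.0 Hepes buffer, after 15 min compound preincubation.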
# IL-1B inflam inh: inhibitors of inflammasome signaling (IL-1 beta secretion); THP-1 LPS/ATP IL-1B secretion, AlphaLISA, 16 h; hits give low values; activity change, % at 57.5 µM; 360,000 compounds, 4.7% hits; AID 743279; in the data active means activity change below about -50%; inconclusive means mostly about -30% to -49%
#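 Secreted IL-1B measured by AlphaLISA bead assay after 16 h compound exposure of THP-1 cells; compounds (final up to 57.5 uM) added 1 h before LPS (250 ng/mL) and ATP (1.25 mM) stimulation; lower signal means less secretion.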
# HT1080 IDH1KD tx: kills HT-1080 cells with IDH1 knockdown; HT-1080 IDH1 knockdown viability, ATP luminescence, 48 h; 360,000 compounds, 2% hits; Potency, µM (highest dose often 46.1 µM), actives largely listed as cytotoxic
#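 Viability of IDH1-knockdown HT-1080 fibrosarcoma cells was assessed by CellTiter-Glo after 48 h at 37 °C with titrated compound; concentration-effect curves were classified by fit quality and response size.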
# HT1080NT lethal: kills 2HG-producing HT-1080-NT fibrosarcoma cells; 360,000 compounds, 1.6% hits; AID 686970; HT-1080-NT fibrosarcoma viability, CellTiter-Glo ATP luminescence, 48 h; Potency, µM (doses to about 46.1 µM), most hits filed as cytotoxic;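 further: NT is the 2HG producing partner of a matched IDH1 knockdown line; nearly all actives have a fitted effect of over 55% in size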
#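 Viability by CellTiter-Glo luminescence after 48 h compound exposure at 37C of HT-1080-NT cells (750/well, RPMI, 5% FBS). % activity scaled between DMSO wells and medium-only wells, then curve-fitted and categorized by curve class.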
# TDP1 cell noCPT: qHTS for Inhibitors of human tyrosyl-DNA phosphodiesterase 1 (TDP1): qHTS in cells in absence of CPT; Potency, µM (titrated, usually from 46.2 µM), most hits filed as inhibitors; 420,000 compounds, 15% hits; AID 686978, 2013; DT40 Tdp1-/- hTDP1 cells, no CPT, ATP luminescence, 48 h; further: nearly all actives have a fitted effect of over 55% in size
#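 DT40 Tdp1-/-;hTDP1 cells, no CPT (DMSO vehicle only), 400 cells/well; compounds pin-transferred; ≥48 hr, 37 °C; CellTiter-Glo 30 min RT dark, luminescence read.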
# DT40 TDP1 CPT: growth inhibition of DT40 Tdp1-/-;hTDP1 cells with camptothecin (screen for TDP1 inhibitors) | chicken DT40 Tdp1-/-;hTDP1 cells + 20 nM CPT, ATP luminescence, 48 h | Potency, µM (titrated, usually from 46.2 µM), usual class: inhibitors | 420,000 compounds, 12% hits | AID 686979; further: nearly all actives have a fitted effect of over 55% in size
#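 Chicken DT40 Tdp1-/- cells stably complemented with human TDP1 were seeded at 400 cells/well in medium containing 20 nM camptothecin, exposed to pin-transferred compounds, and grown at 37 °C for at least 48 hr. Viability was read as ATP luminescence.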
# Numbers stand for hits; i = inactive; ? = inconclusive; nt = no result shown; ! = repeats disagree. The sample as a whole holds a higher share of hits than the screen did. Unless noted, the call rests on the fitted dose curve; in most records, active means well fitted curve in the direction sought with a large enough effect; inconclusive means small, poorly fitted or top-dose-only effect, or another doubt; inactive means no such curve, though single readings can be large; an effect the other way counts as inactive or inconclusive.
SMILES,ALOX12 inh,IL-1B inflam inh,HT1080 IDH1KD tx,HT1080NT lethal,TDP1 cell noCPT,DT40 TDP1 CPT
O=C(CSc1nc(-c2ccccc2)c(-c2ccccc2)o1)N1CCOCC1,i,i,i,i,16µM,29µM
CCc1c(C(=O)Nc2ccccc2)c(C)[nH]c(=S)c1C#N,4µM,i,i,i,i,i
Cc1ccc(C(=O)N/N=C\c2cccnc2)s1,i,i,i,i,i,i
O=C(Nc1ccc2[nH]cc(C(C(=O)O)N3CCCC3)c2c1)c1ccccc1 (centres undefined),i,nt,nt,nt,nt,nt
CCOC(=O)c1cnc(SCc2nc(N)nc(Nc3ccc(C)cc3)n2)nc1N,i,-52,?,?,?,21µM
COc1ccc(CNC(=O)C2(C)CCCCC(=O)N2)cc1OC (centres undefined),i,nt,nt,nt,nt,nt
Cc1ccccc1C(=O)O/N=C/c1c(N2CCOCC2)n(C)c2ccccc12,i,i,2.5µM,2.8µM,1.3µM,1.5µM
COc1ccccc1CCNC(=O)CCc1c(C)c2cc3c(C)c(C)oc3cc2oc1=O,i,nt,nt,nt,16µM,18µM
Cc1cc(Nc2cccc(Cl)c2)nc2ccc(NC(=O)c3cccc(N(C)C)c3)cc12,i,nt,nt,nt,7.3µM,13µM
COc1ccc(/C=C/C(=O)c2ccccc2)cc1Cn1nnc2ccccc21,i,-99.3,?,?,23.1µM,?
Cc1ccc(CNC(=O)c2cn(C)c(=O)c3c2c2ccccc2n3C)o1,i,i,i,i,?,?
O=C1NC(c2cccs2)Nc2ccccc21 (centres undefined),i,i,i,i,8.2µM,5.2µM
COC(=O)C1=C(C(=O)OC)[C@@H]2N(Cc3ccccc3)c3ccccc3[C@@]23C[C@@H](C(=O)OC)N(C(=O)c2cccs2)C3=N1,i,i,?,?,?,21µM
Cc1c(F)cccc1NC(=O)N1CC(c2nnc(-c3ccncc3)o2)C2(CCOCC2)C1 (centres undefined),i,nt,nt,nt,nt,nt
O=C(N/N=C/c1ccc2c(c1)OCO2)c1ccc(COc2cccc3cccnc23)cc1,i,i,?,?,26µM,?
COc1cc(C(=O)NC(=S)N(C)Cc2ccccc2)cc(OC)c1OC,i,i,i,i,8.2µM,21µM
Cc1ncc([N+](=O)[O-])n1CCOC(=O)Nc1ccc([N+](=O)[O-])cc1,i,i,i,i,i,i
N#Cc1ccc(CS(=O)(=O)Cc2ccc(Cl)c(Cl)c2)cc1,i,nt,nt,nt,nt,nt
CCOc1ccccc1NC(=O)CSc1n[nH]c(=O)n1-c1ccccc1,i,i,i,i,?,?
O=C1/C(=C/c2ccc(F)cc2)CCc2ccccc21,i,nt,nt,nt,nt,nt
O=C(Nc1cccc(F)c1)N1C[C@@H]2C[C@H](C1)c1c(-c3cc4ccccc4s3)ccc(=O)n1C2,i,nt,nt,nt,nt,nt
C[C@@H]1CN(C(=O)NCc2ccco2)C[C@H]1c1nc(-c2ccncc2)no1,i,nt,nt,nt,nt,nt
COC(=O)CCCCC1SCC2NC(=O)NC21O (centres undefined),i,-113.0,i,i,i,i
Cc1cc(Cl)ccc1OCCCC(=O)Nc1cc(S(=O)(=O)N2CCOCC2)ccc1N1CCOCC1,i,i,i,i,16.4µM,?
COc1ccc(NC(=O)C(C)n2nc(-c3cc(C)ccc3C)c3c(c2=O)CCCC3)cc1 (centres undefined),?,nt,nt,nt,?,21µM
Cc1cc(Nc2cccc(C(F)(F)F)c2)nc2ccc(NC(=O)Cc3ccc(Cl)cc3)cc12,i,nt,nt,nt,23µM,?
N#Cc1ccccc1COc1ccccc1,i,nt,nt,nt,nt,nt
O=C(CSc1nc2ccccc2o1)Nc1ccc(N2CCOCC2)c(Cl)c1,i,i,i,i,?,i
Nc1cccn2c(-c3ccc(Cl)cc3)cnc12,?,i,i,i,18.4µM,?
